In experiment [1] the target is Arylsulfatase A (Homo sapiens) (UniProt P15289). As to the kind of experiment: qHTS screen for enhancers of Arylsulfatase A (ASA1): LOPAC Validation Assay (AID 720538). Summed up:
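MLD patient fibroblasts (SV40, ASA-I179S), 1536-well; adhere 6 hrs; cpd 48h, 37 degree C, 5% CO2; pNCS 0.5mM final in lysis buffer, 14h RT; stop 1N NaOH final; fluor. Ex525/Em598.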
In general terms: qHTS replaces the single test concentration by a dilution series.

Experiment [2] is described as follows: qHTS for compounds that reverse cellular toxicity of Amyloid beta (A-beta) peptide in yeast: LOPAC Validation Assay (AID 720559).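 Also: plate controls were DMSO for no effect and equimolar ferric chloride plus clioquinol rescue for full effect.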 Summed up: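 Medium dispensed, compounds pinned, A-beta yeast suspension added; plates held at 30 C for 48 hr; absorbance measured at 600 nm to gauge growth; values scaled between DMSO and FeCl3/clioquinol (equimolar) controls.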

Experiment [3] is described as follows: qHTS for Activators of Parkin Expression: LOPAC Validation Assay (NLuc Reporter) (AID 720572). The method in brief:
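Cells harboring the Parkin-promoter coincidence reporter were treated for 24 h at seven concentrations. NLuc output was measured sequentially after the FLuc channel and scaled between DMSO and positive control values.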

Experiment [4] in a line: qHTS for Activators of Parkin Expression: LOPAC Validation Assay (FLuc Reporter) (AID 720573). The method in brief:
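Cells seeded, 24 h; compounds pinned, 7-pt dose response; 24 h at 37 C/5% CO2; volume reduced; FLuc reagent 10 min RT; luminescence read. Normalization: DMSO = 0, positive control = 100%.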

The target of experiment [5] is T1, Hexokinase-4 (Homo sapiens) + Glucokinase regulatory protein (Homo sapiens) (UniProt P35557+Q14397). Briefly: qHTS assay for inhibitors of recombinant human GCK-GKRP interaction: Diaphorase-coupled assay (AID 743205). Summed up: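 25 mM Hepes pH 7.6, 5 mM glucose, 0.4 mM ATP, 4 U/ml G6PDH; 10 nM each GST-GCK/FLAG-GKRP. Kinetic fluorescence read, 1/min × 30 min. Normalized: DMSO ± enzyme = max/min.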
T1 sequence (P35557 whole entry, looked up): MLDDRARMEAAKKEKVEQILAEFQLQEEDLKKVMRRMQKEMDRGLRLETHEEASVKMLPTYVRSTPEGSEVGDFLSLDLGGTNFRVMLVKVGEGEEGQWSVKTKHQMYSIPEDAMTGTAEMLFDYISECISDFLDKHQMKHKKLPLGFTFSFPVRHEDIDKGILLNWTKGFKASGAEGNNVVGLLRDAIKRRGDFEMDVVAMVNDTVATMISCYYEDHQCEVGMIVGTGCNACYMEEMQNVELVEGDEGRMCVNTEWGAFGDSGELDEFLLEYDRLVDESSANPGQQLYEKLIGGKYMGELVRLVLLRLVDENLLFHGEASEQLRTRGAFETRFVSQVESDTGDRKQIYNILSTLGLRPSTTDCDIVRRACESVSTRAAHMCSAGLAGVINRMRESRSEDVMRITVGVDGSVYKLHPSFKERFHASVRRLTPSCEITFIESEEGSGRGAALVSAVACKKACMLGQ
T1 sequence (Q14397 whole entry, looked up): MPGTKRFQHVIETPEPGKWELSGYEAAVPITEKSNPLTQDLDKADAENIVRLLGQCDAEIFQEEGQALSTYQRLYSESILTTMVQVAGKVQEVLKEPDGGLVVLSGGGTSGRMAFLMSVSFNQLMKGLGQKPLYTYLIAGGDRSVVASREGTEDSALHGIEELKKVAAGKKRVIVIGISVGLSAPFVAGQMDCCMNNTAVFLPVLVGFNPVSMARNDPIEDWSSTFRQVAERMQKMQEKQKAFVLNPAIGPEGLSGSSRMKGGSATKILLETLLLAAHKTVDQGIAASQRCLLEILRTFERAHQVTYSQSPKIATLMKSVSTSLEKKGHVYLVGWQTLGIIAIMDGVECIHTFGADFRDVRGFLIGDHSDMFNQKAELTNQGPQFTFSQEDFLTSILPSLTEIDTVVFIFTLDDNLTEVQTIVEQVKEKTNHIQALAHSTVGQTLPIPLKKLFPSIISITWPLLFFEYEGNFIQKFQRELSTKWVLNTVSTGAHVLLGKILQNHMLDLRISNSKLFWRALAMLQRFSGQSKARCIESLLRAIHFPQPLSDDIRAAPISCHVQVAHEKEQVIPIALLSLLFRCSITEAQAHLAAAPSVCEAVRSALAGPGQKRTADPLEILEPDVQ

Experiment [6] concerns the target T1, Hexokinase-4 (Homo sapiens) + Glucokinase regulatory protein (Homo sapiens). As to the kind of experiment: qHTS assay for inhibitors of recombinant human GCK-GKRP interaction: ADP-Glo assay (AID 743206).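 Also: plate controls were DMSO plus enzyme for no effect and no enzyme for full effect.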 The method in brief:
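Pin-transferred compounds meet a 15 nM GST-GCK/15 nM FLAG-GKRP/2 uM S6P mix (dispense concentrations). ATP is then added to 0.4 mM final with 5 mM glucose, and the reaction runs 60 min at room temperature. ADP is quantified luminescently.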

The target is the same in experiment [7]. Briefly: qHTS assay for inhibitors of recombinant human GCK-GKRP interaction: HTRF assay (AID 743207).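 Also: 0% = DMSO with GCK present and -100% = DMSO wells lacking GCK.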 Summed up: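 5 nM GST-GCK + 5 nM FLAG-GKRP + 2 uM S6P, pH 7.1 buffer (25 mM Hepes, 2 mM MgCl2, 25 mM KCl, 1 mM DTT, Tween/BSA); pin-transferred cpd; anti-FLAG XL665/anti-GST K; 60 min RT; HTRF.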
Experiment [8] is described as follows: qHTS Assay for Identifying Gametocytocidal Compounds (AID 743244). Also: potency is read from the fitted curve at half-maximal effect.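 As to max response: % is scaled to controls: 0 for no effect and ±100 for the full control effect; actives lower the fluorescent signal which means gametocytes are killed.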 Conditions: P. falciparum 3D7 stage III-V gametocytes, alamarBlue, 72 h; max response: stronger effect = lower value. The method in brief: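 In this qHTS viability screen, late-stage 3D7 gametocytes are incubated with compound for 72 h, then with alamarBlue for 24 h; reduced resorufin fluorescence marks killing.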

Experiment [9] is described as follows: qHTS profiling of the MIPE4 collection as inhibitors of Plasmodium falciparum (3D7) proliferation (AID 743344; call rule not given here;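 also: scaled between DMSO vehicle wells and 0.29 µM artemisinin as full inhibition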). Conditions: P. falciparum 3D7 in erythrocytes, SYBR Green DNA fluorescence, 72 h; at 28.5 µM (top of the series) unless noted. The method in brief:
(§1)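 Parasite DNA was quantified by SYBR Green I fluorescence (ex 485, em 535 nm) after overnight lysis in saponin/Triton buffer at room temperature. Cultures at 0.3% parasitemia and 2.5% hematocrit were first exposed to compound for 72 h at 37 C; signals were normalised to artemisinin (0.29 uM) and vehicle wells.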

A short description of experiment [10]: qHTS profiling for inhibitors of Plasmodium falciparum (3D7) proliferation (AID 743322).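 Also: infected erythrocytes exposed to compound for 72 h before lysis; 100% = DMSO vehicle wells and 0% = 0.29 µM artemisinin.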 Conditions: P. falciparum 3D7 proliferation, at 28.7 µM (top of the series). The method in brief: as §1
Experiment [11] in a line: qHTS profiling for inhibitors of Plasmodium falciparum (DD2) proliferation (AID 743323; call rule not given here). Conditions: at 28.7 µM (top of the series), lower = more inhibition. Summed up:
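P. falciparum Dd2-infected erythrocytes (0.3% parasitemia, 2.5% hematocrit) exposed 72 h at 37 C, 5% CO2. Lysis with SYBR Green, overnight at room temperature, fluorescence 485/535 nm; normalized to 0.29 uM artemisinin and DMSO.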

The nature of experiment [12]: qHTS profiling for inhibitors of Plasmodium falciparum (HB3) proliferation (AID 743324).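 Also: 100% = DMSO vehicle wells and 0% = artemisinin-treated control wells.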 Conditions: Plasmodium falciparum HB3 blood-stage proliferation; at 28.7 µM (top of the series). Summed up: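 SYBR Green fluorescence (485 ex/535 em) of lysed cultures, incubated overnight at room temperature in the dark, quantifies parasite DNA. Infected erythrocytes at 0.3% parasitemia and 2.5% hematocrit were exposed 72 h; values normalized to DMSO and 0.29 uM artemisinin controls.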

“And” between values parts separate entries of the source, which are not always exact repeats. Equal entries are not always repeated. Records with an inconclusive call do not appear. Where a structure was tested more than once in an assay, its records may differ in their call. The source made the active and inactive calls. Unless noted, calls follow the shape of the dose curve; as a rule, active = well fitted curve in the direction sought with a large enough effect; inconclusive = small, poorly fitted or top-dose-only effect, or another doubt; inactive = no such curve, though single readings can be large; an effect the other way counts as inactive or inconclusive.

Experimental findings from PubChem BioAssay (NCATS) are described below.

Arylsulfatase A (Homo sapiens), sequence (P15289 whole entry, looked up): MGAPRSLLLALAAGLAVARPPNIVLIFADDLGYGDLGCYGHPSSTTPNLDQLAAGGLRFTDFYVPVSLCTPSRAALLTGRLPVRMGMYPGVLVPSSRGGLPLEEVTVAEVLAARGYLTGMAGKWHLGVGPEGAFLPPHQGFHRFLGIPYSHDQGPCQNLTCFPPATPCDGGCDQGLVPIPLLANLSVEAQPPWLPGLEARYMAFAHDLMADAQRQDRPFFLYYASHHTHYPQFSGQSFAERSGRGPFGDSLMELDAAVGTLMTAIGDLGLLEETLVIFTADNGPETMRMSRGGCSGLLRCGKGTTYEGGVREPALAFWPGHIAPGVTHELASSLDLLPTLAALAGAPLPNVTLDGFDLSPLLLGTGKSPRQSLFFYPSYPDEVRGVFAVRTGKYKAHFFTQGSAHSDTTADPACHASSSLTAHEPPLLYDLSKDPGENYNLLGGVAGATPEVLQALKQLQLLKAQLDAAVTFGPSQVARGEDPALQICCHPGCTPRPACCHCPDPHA

On to `NC(=O)NO`, for which the Potency entry in experiment [1], in experiment [4], in [5], in [6] and in experiment [7] was “inactive” throughout. Besides, the call in [2] and in experiment [3] was inactive. Moreover, the max response in experiment [8] is -4.54% (inactive) and 19.4% (inactive). For the same compound, in experiment [9], the parasite growth, % of DMSO control was 93.9%.
With `Clc1ccc2c(c1)C(N1CCNCC1)=Nc1ccccc1O2`, the Potency entry in experiment [1], in experiment [4], in experiment [5], in [6] and in [7] was “inactive” throughout. For the same compound, the compound was called inactive in experiment [2] and in experiment [3]. For the same compound, the Potency in experiment [8] is 794 nM (active). Moreover, the max response in experiment [8] is -3.09% (inactive). Moreover, the parasite growth, % of DMSO control in [9] worked out at 50.7%.
With `NC(=O)OCC(COC(N)=O)c1ccccc1`, the Potency result in experiment [1], in experiment [4], in [5], in experiment [6] and in experiment [7] was “inactive” throughout. The result in [2] and in [3] was inactive. Further, in experiment [8], the max response is 0.706% (inactive) and 21.3% (inactive). This compound also had a parasite growth, % of DMSO control in experiment [9] of 97.2%.
As for `CNCCCC12CCC(c3ccccc31)c1ccccc12`, the Potency result in [1], in experiment [4], in experiment [5], in experiment [6] and in experiment [7] was “inactive” throughout. For the same compound, the outcome in [2] and in [3] was inactive.
With `COc1cc2nc(N3CCN(C(=O)c4ccco4)CC3)nc(N)c2cc1OC`, the Potency result in [1], in [4], in [5], in [6] and in [7] was “inactive” each time. Moreover, the compound was called inactive in experiment [2] and in experiment [3]. Moreover, the Potency in experiment [8] is 11200 nM (active). Also, the parasite growth, % of DMSO control in experiment [9] is 4.68%.
As for `Cc1cc(C(C)(C)C)c(O)c(C)c1CC1=NCCN1`, the Potency result in [1], in [4], in [5], in experiment [6] and in experiment [7] was “inactive” in each case. Besides, the compound was classed as inactive in [2] and in experiment [3]. Further, the max response in [8] was -1.21% (inactive) and 27.5% (inactive).
Consider `Fc1ccc([C@@H]2CCNC[C@H]2COc2ccc3c(c2)OCO3)cc1`, for which the Potency entry in experiment [1], in experiment [4], in experiment [5], in experiment [6] and in experiment [7] was “inactive” in each case. Further, the call in [2] and in experiment [3] was inactive. In addition, the Potency in experiment [8] was 12.6 µM (active) and 1.12 µM (active). Also, the parasite growth, % of DMSO control in [9] stood at 35.7%.
As to `Clc1ccccc1C(c1ccccc1)(c1ccccc1)n1ccnc1`, the Potency entry in experiment [1], in [4], in [5], in experiment [6] and in [7] was “inactive” throughout. For the same compound, the call in [2] and in experiment [3] was inactive. For the same compound, in experiment [8], the Potency is 2.51 µM (active) and 2.09 µM (active).
For `NCCc1cnc[nH]1`, the Potency result in experiment [1], in [4], in [5], in experiment [6] and in [7] was “inactive” each time. Moreover, the outcome in experiment [2] and in experiment [3] was inactive. The max response in experiment [8] is 8.45% (inactive) and 33% (inactive).
For the compound `CCc1cccc2c3c([nH]c12)C(CC)(CC(=O)O)OCC3` (centres undefined), the Potency result in experiment [1], in experiment [4], in experiment [5], in experiment [6] and in experiment [7] was “inactive” throughout. Further, the result in experiment [2] and in [3] was inactive. Besides, the max response in experiment [8] is 10.8% (inactive) and -5.14% (inactive).
In the case of `COc1cc2nc(N(C)CCCNC(=O)C3CCCO3)nc(N)c2cc1OC` (centres undefined), the Potency result in experiment [1], in experiment [4], in [5], in experiment [6] and in [7] was “inactive” in each case. For the same compound, the compound was called inactive in experiment [2] and in [3]. In addition, the max response in experiment [8] was 19.8% (inactive) and 12.7% (inactive). This compound returned a parasite growth, % of DMSO control in [9] of 64%.
On to `CCN1CCCC1CNC(=O)c1cc(S(=O)(=O)CC)c(N)cc1OC` (centres undefined), for which the Potency result in experiment [1], in experiment [4], in experiment [5], in experiment [6] and in experiment [7] was “inactive” each time. Also, the result in experiment [2] and in experiment [3] was inactive. For the same compound, in experiment [8], the max response is -5.68% (inactive) and 24.9% (inactive). The same compound displayed a parasite growth, % of DMSO control in experiment [9] of 93.7%.
As to `CCCNCC(O)COc1ccccc1C(=O)CCc1ccccc1` (centres undefined), the Potency entry in experiment [1], in experiment [4], in [5], in experiment [6] and in [7] was “inactive” each time. In addition, the outcome in experiment [2] and in experiment [3] was inactive. Moreover, the Potency in [8] was 3.16 µM (active) and 1.78 µM (active).
In the case of `C[C@H]1c2cccc(O)c2C(O)=C2C(=O)[C@]3(O)C(O)=C(C(N)=O)C(=O)[C@@H](N(C)C)[C@@H]3[C@@H](O)[C@@H]21`, the Potency result in experiment [1], in experiment [4], in experiment [5], in experiment [6] and in experiment [7] was “inactive” in each case. The compound was called inactive in [2] and in experiment [3]. In experiment [8], the max response was 18.1% (inactive). For the same compound, in experiment [10], the remaining parasite growth % (stronger effect = lower value) came out at 16.9%. This compound registered an activity, percent of control in experiment [11] of 12.8%. Moreover, the remaining proliferation (% of control), lower = more inhibition in experiment [12] came to 15.7%.
For `COc1cc2nc(N3CCN(C(=O)C4COc5ccccc5O4)CC3)nc(N)c2cc1OC` (centres undefined), the Potency entry in [1], in [4], in experiment [5], in experiment [6] and in [7] was “inactive” in each case. Also, the result in [2] and in experiment [3] was inactive. For the same compound, the max response in [8] was 2.28% (inactive).
As for `O=C1Cc2cc(CCN3CCN(c4nsc5ccccc45)CC3)c(Cl)cc2N1`, the Potency entry in experiment [1], in [4], in [5], in experiment [6] and in experiment [7] was “inactive” throughout. Moreover, the outcome in experiment [2] and in [3] was inactive. For the same compound, the max response in [8] was -0.117% (inactive) and 9.6% (inactive). The parasite growth, % of DMSO control in experiment [9] was found to be 14.8%.
Turning to `NC12CC3CC(CC(C3)C1)C2`, the Potency entry in experiment [1], in [4], in [5], in experiment [6] and in experiment [7] was “inactive” each time. For the same compound, the compound was classed as inactive in experiment [2] and in [3]. The max response in [8] was -8.46% (inactive). In experiment [9], this compound yielded a parasite growth, % of DMSO control of 11.2%.
`COC(=O)Nc1nc2ccc(C(=O)c3cccs3)cc2[nH]1`: the Potency entry in [1], in experiment [4], in experiment [5], in [6] and in [7] was “inactive” each time. Moreover, the result in experiment [2] and in experiment [3] was inactive. Besides, the max response in [8] is 22.4% (inactive) and 23.7% (inactive). This compound came in with a parasite growth, % of DMSO control in [9] of 54.5%.
Regarding `Cc1cc(C(C)(C)C)cc(C)c1CC1=NCCN1`, the Potency entry in experiment [1], in experiment [4], in [5], in [6] and in experiment [7] was “inactive” in each case. The result in [2] and in experiment [3] was inactive. The max response in [8] is 3.97% (inactive) and -5.84% (inactive).
Turning to `CCCCc1oc2ccccc2c1C(=O)c1cc(I)c(OCCN(CC)CC)c(I)c1`, the compound was called inactive in experiment [2] and in experiment [3]. Further, the Potency result in [4], in [5], in experiment [6] and in [7] was “inactive” throughout.
As for `CN1CCN2c3ccccc3Cc3ccccc3C2C1` (centres undefined), the outcome in [2] and in [3] was inactive. For the same compound, the Potency result in [4], in experiment [5], in [6] and in experiment [7] was “inactive” in each case. Moreover, the max response in experiment [8] was 25.6% (inactive). In experiment [9], the parasite growth, % of DMSO control is 56.9%.
